Common to all, as to details: mRNA level, 48 h; actives raise or lower the signal
Read-out in experiment [1]: Nuclear factor NF-kappa-B p105 subunit (Homo sapiens) (UniProt P19838)
Put plainly: LTEA_HepaRG_NFKB1: Life Technologies and Expression Analysis (LTEA) Assay for Nuclear Factor Kappa B Subunit 1 (NFKB1) using HepaRG (AID 2283521).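 Note: TaqMan qRT-PCR transcript normalised to ACTB GAPDH and POLR2A housekeeping genes.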 In outline: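 Human HepaRG cells receive eight half-log concentrations, highest 100 uM, for 48 h. NFKB1 expression is then quantified by qRT-PCR and analysed for up- or down-regulation relative to 0.5% DMSO vehicle.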

Read-out in experiment [2]: Phosphatase and tensin (PTEN), PTEN (gene 5728)
Put plainly: LTEA_HepaRG_PTEN: Life Technologies and Expression Analysis (LTEA) Assay for Phosphatase and tensin (PTEN) using HepaRG (AID 2283523). In a few lines:
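HepaRG cells, 48 h after plating, exposed in duplicate for 48 h in serum-free induction medium to 8 half-log concentrations up to 100 uM (0.5% DMSO). PTEN mRNA by qRT-PCR, normalized to ACTB, GAPDH, POLR2A; bidirectional fit versus DMSO.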

Read-out in experiment [3]: solute carrier (SLC22A1), SLC22A1 (gene 6580)
Put plainly: LTEA_HepaRG_SLC22A1: Life Technologies and Expression Analysis (LTEA) Assay for solute carrier (SLC22A1) using HepaRG (AID 2283524). In a few lines:
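Differentiated human HepaRG cells in serum-free induction medium, exposed 48 h in duplicate to 8-point half-log series from 100 µM top in 0.5% DMSO. SLC22A1 mRNA by TaqMan qRT-PCR normalized to ACTB, GAPDH, POLR2A; bidirectional fit versus DMSO.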

Read-out in experiment [4]: Pyruvate Dehydrogenase Kinase 4 (PDK4), PDK4 (gene 5166)
Put plainly: LTEA_HepaRG_PDK4: Life Technologies and Expression Analysis (LTEA) Assay for Pyruvate Dehydrogenase Kinase 4 (PDK4) using HepaRG (AID 2283525). In a few lines: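 HepaRG cells plated 48 h, then switched to serum-free induction medium and exposed in duplicate for 48 h to 8 half-log concentrations from 100 uM in 0.5% DMSO. PDK4 mRNA measured by qRT-PCR, normalized to ACTB, GAPDH and POLR2A; bidirectional fit versus DMSO.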

Read-out in experiment [5]: NAD(P)H dehydrogenase [quinone] 1 (NQO1), NQO1 (gene 1728)
Put plainly: LTEA_HepaRG_NQO1: Life Technologies and Expression Analysis (LTEA) Assay for NAD(P)H dehydrogenase [quinone] 1 (NQO1) using HepaRG (AID 2283526). In a few lines:
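Human HepaRG hepatic cells received chemicals for 48 h in serum-free induction medium with 0.5% DMSO, up to 100 uM. Expression was assessed by TaqMan qRT-PCR against housekeeping controls and fitted bidirectionally against DMSO.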

Read-out in experiment [6]: Nuclear factor erythroid 2-related factor 2 (Homo sapiens) (UniProt Q16236)
Put plainly: LTEA_HepaRG_NFE2L2: Life Technologies and Expression Analysis (LTEA) Assay for Nuclear factor erythroid 2-related factor 2 (NFE2L2) Transcription Factor using HepaRG (AID 2283527).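 Note: TaqMan qRT-PCR transcript level normalised to ACTB GAPDH and POLR2A housekeeping genes.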 In outline:
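Differentiated human HepaRG cells, serum-free induction medium, exposed 48 h in duplicate to eight half-log concentrations up to 100 uM in 0.5% DMSO. NFE2L2 mRNA by Fluidigm TaqMan qRT-PCR, normalised to ACTB, GAPDH, POLR2A; bidirectional change versus DMSO.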

Read-out in experiment [7]: succinate dehydrogenase complex iron sulfur subunit B (SDHB), SDHB (gene 6390)
Put plainly: LTEA_HepaRG_SDHB: Life Technologies and Expression Analysis (LTEA) Assay for succinate dehydrogenase complex iron sulfur subunit B (SDHB) using HepaRG (AID 2283528). In a few lines: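 A human HepaRG culture in serum-free induction medium received test chemicals for 48 h over an eight-point range capped at 100 uM. SDHB expression change was quantified by qRT-PCR.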

Read-out in experiment [8]: Signal transducer and activator of transcription 3 (Homo sapiens) (UniProt P40763)
Put plainly: LTEA_HepaRG_STAT3: Life Technologies and Expression Analysis (LTEA) Assay for Signal transducer and activator of transcription (STAT3) using HepaRG (AID 2283529). In outline: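 Differentiated HepaRG cells, serum-free induction medium, dosed 48 h in duplicate, 8 half-log concentrations from 100 uM in 0.5% DMSO. STAT3 mRNA by qRT-PCR, normalised to ACTB, GAPDH, POLR2A; bidirectional fit versus DMSO.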

Read-out in experiment [9]: solute carrier (SLCO1B1), SLCO1B1 (gene 10599)
Put plainly: LTEA_HepaRG_SLCO1B1: Life Technologies and Expression Analysis (LTEA) Assay for solute carrier (SLCO1B1) using HepaRG (AID 2283530). In a few lines:
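Gain or loss of SLCO1B1 mRNA is fitted against the 0.5% DMSO vehicle in human HepaRG liver cells treated 48 h at up to 100 uM in half-log steps. Expression comes from qRT-PCR normalized to endogenous controls.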

Read-out in experiment [10]: sulfotransferase 2A1 (SULT2A1), SULT2A1 (gene 6822)
Put plainly: LTEA_HepaRG_SULT2A1: Life Technologies and Expression Analysis (LTEA) Assay for sulfotransferase 2A1 (SULT2A1) using HepaRG (AID 2283531). In a few lines: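 Cells were plated and cultured 48 h, switched to serum-free induction medium, then dosed in duplicate for 48 h (8 concentrations, max 100 uM). RNA was isolated and SULT2A1 expression measured by qRT-PCR; gain or loss of signal fitted relative to DMSO.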

Read-out in experiment [11]: Transforming Growth Factor (TGFB1), TGFB1 (gene 7040)
Put plainly: LTEA_HepaRG_TGFB1: Life Technologies and Expression Analysis (LTEA) Assay for Transforming Growth Factor (TGFB1) Transporter using HepaRG (AID 2283533). In outline: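 Expression change of TGFB1 in human HepaRG cells is measured after a 48 h chemical exposure, up to 100 uM in 0.5% DMSO vehicle. Curves are fitted in both directions relative to the DMSO baseline.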

Read-out in experiment [12]: TIMP1, TIMP1 (gene 7076)
Put plainly: LTEA_HepaRG_TIMP1: Life Technologies and Expression Analysis (LTEA) Assay for TIMP1 using HepaRG (AID 2283534).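 Note: TaqMan qRT-PCR signal normalized to ACTB GAPDH and POLR2A housekeeping genes.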 In a few lines:
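We dosed human liver HepaRG cultures for 48 hours with up to 100 uM test chemical and measured TIMP1 expression by qRT-PCR. Activity in either direction is fitted relative to the 0.5% DMSO vehicle.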

Read-out in experiment [13]: Tumor necrosis factor receptor 1 (TNFRSF1A), TNFRSF1A (gene 7132)
Put plainly: LTEA_HepaRG_TNFRSF1A: Life Technologies and Expression Analysis (LTEA) Assay for Tumor necrosis factor receptor 1 (TNFRSF1A) using HepaRG (AID 2283535). In a few lines: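 Expression of TNFRSF1A in human HepaRG liver cells was measured by qRT-PCR 48 h after chemical dosing (maximum 100 uM). Bidirectional curve fitting used 0.5% DMSO as baseline.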

Read-out in experiment [14]: Thyroid Hormone Responsive (THRSP), THRSP (gene 7069)
Put plainly: LTEA_HepaRG_THRSP: Life Technologies and Expression Analysis (LTEA) Assay for Thyroid Hormone Responsive (THRSP) using HepaRG (AID 2283536). In outline: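 Differentiated HepaRG cells treated 48 h in serum-free induction medium with 8 half-log concentrations up to 100 uM (0.5% DMSO), duplicates. THRSP mRNA by TaqMan qRT-PCR normalised to ACTB, GAPDH, POLR2A; bidirectional fit versus DMSO.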

Read-out in experiment [15]: Cellular tumor antigen p53 (Homo sapiens) (UniProt P04637)
Put plainly: LTEA_HepaRG_TP53: Life Technologies and Expression Analysis (LTEA) Assay for Tumor Protein P53 (TP53) using HepaRG (AID 2283537). In a few lines:
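Gain or loss of TP53 mRNA signal is scored relative to 0.5% DMSO after 48 h chemical treatment of HepaRG liver cells, tested in duplicate at eight half-log concentrations up to 100 uM.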

Read-out in experiment [16]: UDP glucuronosyltransferase (UGT1A1), UGT1A1 (gene 54658)
Put plainly: LTEA_HepaRG_UGT1A1: Life Technologies and Expression Analysis (LTEA) Assay for UDP glucuronosyltransferase (UGT1A1) using HepaRG (AID 2283538). In outline: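 Human liver HepaRG cultures receive test chemical for 48 h, up to 100 uM in 0.5% DMSO, with phenobarbital induction controls. UGT1A1 mRNA is measured by qRT-PCR and normalized to ACTB, GAPDH and POLR2A.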

Read-out in experiment [17]: UDP glucuronosyltransferase (UGT1A6), UGT1A6 (gene 54578)
Put plainly: LTEA_HepaRG_UGT1A6: Life Technologies and Expression Analysis (LTEA) Assay for UDP glucuronosyltransferase (UGT1A6) using HepaRG (AID 2283539). In a few lines:
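Endpoint is UGT1A6 transcript induction or loss in a human liver cell line, quantified by TaqMan qRT-PCR 48 h after dosing. Concentrations ran from 100 uM downward in half-log steps in 0.5% DMSO; activity was fitted in both directions versus vehicle.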

Read-out in experiment [18]: X-box binding protein 1 (XBP1), XBP1 (gene 7494)
Put plainly: LTEA_HepaRG_XBP1: Life Technologies and Expression Analysis (LTEA) Assay for X-box binding protein 1 (XBP1) using HepaRG (AID 2283540). In outline:
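Human HepaRG monolayers receive test chemical for 48 h across an eight-point half-log series starting at 100 uM. XBP1 mRNA gain or loss is scored against DMSO by qRT-PCR.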

Read-out in experiment [19]: Protein phosphatase 2A (PPP2R4), PTPA (gene 5524)
Put plainly: LTEA_HepaRG_PPP2R4: Life Technologies and Expression Analysis (LTEA) Assay for Protein phosphatase 2A (PPP2R4) using HepaRG (AID 2283522). In outline:
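Gene-expression endpoint in HepaRG hepatic cells: 48 h treatment across eight half-log concentrations up to 100 uM in 0.5% DMSO. PPP2R4 mRNA by qRT-PCR, normalized to three endogenous control genes.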

Read-out in experiment [20]: Transforming Growth Factor (TGFA), TGFA (gene 7039)
Put plainly: LTEA_HepaRG_TGFA: Life Technologies and Expression Analysis (LTEA) Assay for Transforming Growth Factor (TGFA) using HepaRG (AID 2283532). In outline:
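Differentiated HepaRG cells exposed 48 hours in serum-free induction medium, 0.5% DMSO vehicle, 8-point half-log series from 100 uM, in duplicate. TGFA mRNA by TaqMan qRT-PCR, normalised to ACTB, GAPDH, POLR2A; bidirectional fit versus DMSO.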

Calls of active or inactive are those of the source. Rule for the calls: active = hit-call score of the fitted dose curve at least 0.9, where 1 is the maximum; inactive = score below 0.9.

Signal transducer and activator of transcription 3 (Homo sapiens), sequence (P40763 whole entry, looked up): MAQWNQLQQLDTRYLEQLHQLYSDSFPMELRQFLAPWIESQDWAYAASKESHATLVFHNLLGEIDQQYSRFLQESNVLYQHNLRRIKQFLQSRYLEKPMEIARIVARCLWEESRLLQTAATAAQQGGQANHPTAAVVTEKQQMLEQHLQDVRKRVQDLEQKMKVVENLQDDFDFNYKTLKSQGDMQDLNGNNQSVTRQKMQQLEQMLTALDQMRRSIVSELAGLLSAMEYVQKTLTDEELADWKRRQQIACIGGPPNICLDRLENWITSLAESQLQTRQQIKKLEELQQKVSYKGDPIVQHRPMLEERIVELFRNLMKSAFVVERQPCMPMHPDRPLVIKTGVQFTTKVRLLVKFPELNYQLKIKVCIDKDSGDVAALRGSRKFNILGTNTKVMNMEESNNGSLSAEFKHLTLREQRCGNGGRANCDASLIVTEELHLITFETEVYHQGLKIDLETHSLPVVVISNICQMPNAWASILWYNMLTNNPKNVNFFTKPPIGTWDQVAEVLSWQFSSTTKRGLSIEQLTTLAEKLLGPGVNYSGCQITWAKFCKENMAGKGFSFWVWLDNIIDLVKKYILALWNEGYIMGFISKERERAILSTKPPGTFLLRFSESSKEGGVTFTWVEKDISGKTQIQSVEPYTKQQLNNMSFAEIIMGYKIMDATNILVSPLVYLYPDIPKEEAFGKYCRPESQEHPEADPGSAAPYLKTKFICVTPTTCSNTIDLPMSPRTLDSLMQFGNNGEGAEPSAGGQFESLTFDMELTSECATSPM
Nuclear factor NF-kappa-B p105 subunit (Homo sapiens), sequence (P19838 whole entry, looked up): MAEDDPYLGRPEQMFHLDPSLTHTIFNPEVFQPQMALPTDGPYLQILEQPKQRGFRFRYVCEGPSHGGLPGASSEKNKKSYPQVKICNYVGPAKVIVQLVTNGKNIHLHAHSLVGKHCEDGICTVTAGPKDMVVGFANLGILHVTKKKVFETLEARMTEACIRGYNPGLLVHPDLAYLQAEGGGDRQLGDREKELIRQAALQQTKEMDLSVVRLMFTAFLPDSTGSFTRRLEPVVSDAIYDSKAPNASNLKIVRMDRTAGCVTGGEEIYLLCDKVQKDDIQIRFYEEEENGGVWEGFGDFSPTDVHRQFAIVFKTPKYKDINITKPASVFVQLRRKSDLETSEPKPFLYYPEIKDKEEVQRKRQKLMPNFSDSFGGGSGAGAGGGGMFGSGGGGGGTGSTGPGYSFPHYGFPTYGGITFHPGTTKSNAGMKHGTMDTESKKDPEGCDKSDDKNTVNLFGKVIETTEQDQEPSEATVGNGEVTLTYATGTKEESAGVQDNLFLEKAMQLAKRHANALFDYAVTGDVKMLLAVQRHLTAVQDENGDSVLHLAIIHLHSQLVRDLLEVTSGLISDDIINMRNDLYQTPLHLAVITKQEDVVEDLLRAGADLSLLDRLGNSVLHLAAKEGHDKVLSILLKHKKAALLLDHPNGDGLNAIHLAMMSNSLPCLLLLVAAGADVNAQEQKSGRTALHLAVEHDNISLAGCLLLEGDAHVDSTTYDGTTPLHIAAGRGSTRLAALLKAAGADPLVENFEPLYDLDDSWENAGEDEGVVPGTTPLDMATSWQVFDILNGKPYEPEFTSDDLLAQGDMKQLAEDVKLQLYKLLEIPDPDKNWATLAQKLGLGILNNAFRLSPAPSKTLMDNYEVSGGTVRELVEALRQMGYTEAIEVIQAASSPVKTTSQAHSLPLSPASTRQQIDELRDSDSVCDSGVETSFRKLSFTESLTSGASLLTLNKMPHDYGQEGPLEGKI
Nuclear factor erythroid 2-related factor 2 (Homo sapiens), sequence (Q16236 whole entry, looked up): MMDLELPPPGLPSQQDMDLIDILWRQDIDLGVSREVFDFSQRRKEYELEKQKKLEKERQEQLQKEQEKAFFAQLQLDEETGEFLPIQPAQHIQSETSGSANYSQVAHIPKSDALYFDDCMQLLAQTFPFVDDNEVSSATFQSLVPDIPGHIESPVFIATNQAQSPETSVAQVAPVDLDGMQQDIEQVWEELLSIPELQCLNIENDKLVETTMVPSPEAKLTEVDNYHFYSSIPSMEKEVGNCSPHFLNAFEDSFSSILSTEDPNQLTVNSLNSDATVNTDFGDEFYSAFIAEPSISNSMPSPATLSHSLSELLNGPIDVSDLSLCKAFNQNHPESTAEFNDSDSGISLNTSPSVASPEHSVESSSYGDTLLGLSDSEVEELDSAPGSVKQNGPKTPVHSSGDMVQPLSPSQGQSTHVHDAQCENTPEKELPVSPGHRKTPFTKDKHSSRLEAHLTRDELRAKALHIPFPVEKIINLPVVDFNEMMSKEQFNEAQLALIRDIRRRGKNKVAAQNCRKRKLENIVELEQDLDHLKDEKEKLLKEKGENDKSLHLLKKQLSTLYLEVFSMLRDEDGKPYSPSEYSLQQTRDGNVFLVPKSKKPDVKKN
Cellular tumor antigen p53 (Homo sapiens), sequence (P04637 whole entry, looked up): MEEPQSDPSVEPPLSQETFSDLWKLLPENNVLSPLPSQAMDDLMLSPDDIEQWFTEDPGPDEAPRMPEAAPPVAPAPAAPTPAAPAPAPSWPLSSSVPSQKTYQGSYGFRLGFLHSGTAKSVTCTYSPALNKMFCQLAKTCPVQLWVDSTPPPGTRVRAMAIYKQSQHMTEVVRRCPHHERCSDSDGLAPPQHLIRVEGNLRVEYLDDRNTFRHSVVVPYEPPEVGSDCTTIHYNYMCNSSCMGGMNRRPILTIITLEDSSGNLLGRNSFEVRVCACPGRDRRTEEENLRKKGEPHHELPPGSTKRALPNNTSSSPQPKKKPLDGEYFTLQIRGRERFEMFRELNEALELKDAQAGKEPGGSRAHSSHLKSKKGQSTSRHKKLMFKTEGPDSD

The AC50 is the midpoint of the concentration-response curve, whichever way the signal moves. Take `COc1ccc([N+](=O)[O-])cc1N`: the result in experiment [1], in experiment [2], in [3], in [4], in experiment [5] and in experiment [6] was inactive. For the same compound, the call in experiment [7], in [8], in experiment [9], in experiment [10], in experiment [11] and in [12] was inactive. The call in [13], in experiment [15], in experiment [17] and in [18] was inactive. In addition, the AC50 is 9.92 µM (active) in experiment [14] and 50 µM (active) in experiment [16].
For the compound `CC(O)CO` (stereo not drawn), the call in [1], in experiment [19], in experiment [2], in [3], in experiment [4] and in experiment [5] was inactive. The outcome in experiment [6], in [7], in experiment [8], in [9], in experiment [10] and in [20] was inactive. In addition, the compound was classed as inactive in [11], in [12], in [13], in experiment [14], in experiment [16] and in experiment [17]. Moreover, the call in experiment [18] was inactive.
For `O=[N+]([O-])c1ccc(O)cc1`, the call in [1], in [2], in [3], in experiment [4], in experiment [5] and in experiment [6] was inactive. For the same compound, the compound was called inactive in experiment [7], in [8], in experiment [9], in [10], in [11] and in [12]. For the same compound, the result in experiment [13], in experiment [14], in experiment [15], in experiment [16], in [17] and in [18] was inactive.
`Oc1cc2ccccc2c2ccccc12`: the compound was classed as inactive in experiment [1], in experiment [2], in experiment [4], in [5], in [6] and in experiment [7]. Moreover, the compound was classed as inactive in experiment [8], in experiment [9], in experiment [10], in experiment [20], in [11] and in experiment [12]. Moreover, the compound was classed as inactive in experiment [13], in experiment [14], in experiment [16], in experiment [17] and in [18]. Further, in experiment [3], the AC50 is 50 µM (active).

The record behind these values is PubChem BioAssay (EPA / NIEHS).
